Structures are written as SMILES. The campaign covered roughly 1,600 compounds. About 25 (2%) were called active. Where a call stands in place of a potency, no number is given. Another 7% or so got no clear call; they are omitted. The sample holds actives, similar compounds and a random draw of the others, so the mix is not that of the screen. The call rests on the fitted dose curve; in most records, active means well fitted inhibition curve with a large enough effect; inconclusive means small, poorly fitted or top-dose-only effect, or effect the other way; inactive means no such curve, though single readings can be large or run the other way.
Potency means the concentration at half of the fitted maximal effect.

Chain of Runt-related transcription factor 1 (Homo sapiens) + Core-binding factor subunit beta (Homo sapiens) (Q01196 whole entry, looked up): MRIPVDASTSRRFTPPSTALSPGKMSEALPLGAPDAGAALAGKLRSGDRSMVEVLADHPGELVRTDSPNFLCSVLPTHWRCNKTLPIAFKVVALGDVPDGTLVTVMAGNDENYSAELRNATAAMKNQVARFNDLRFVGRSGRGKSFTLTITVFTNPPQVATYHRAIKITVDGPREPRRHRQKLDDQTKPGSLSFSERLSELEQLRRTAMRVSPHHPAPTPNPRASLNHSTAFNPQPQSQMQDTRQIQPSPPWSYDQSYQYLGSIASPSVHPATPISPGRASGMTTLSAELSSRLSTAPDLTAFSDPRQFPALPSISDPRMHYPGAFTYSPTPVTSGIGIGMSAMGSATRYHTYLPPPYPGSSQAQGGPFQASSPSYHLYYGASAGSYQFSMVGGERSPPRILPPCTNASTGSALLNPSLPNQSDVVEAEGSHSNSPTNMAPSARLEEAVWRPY
Chain of Runt-related transcription factor 1 (Homo sapiens) + Core-binding factor subunit beta (Homo sapiens) (Q13951 whole entry, looked up): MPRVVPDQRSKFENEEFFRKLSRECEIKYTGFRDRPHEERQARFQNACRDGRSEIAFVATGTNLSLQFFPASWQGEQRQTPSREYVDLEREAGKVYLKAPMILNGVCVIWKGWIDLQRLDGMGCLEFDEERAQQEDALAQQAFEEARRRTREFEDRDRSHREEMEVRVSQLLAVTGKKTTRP

In this test the target is Runt-related transcription factor 1 (Homo sapiens) + Core-binding factor subunit beta (Homo sapiens) (UniProt Q01196+Q13951). Put plainly: qHTS Assay for Compounds Blocking the Interaction Between CBF-beta and RUNX1 for the Treatment of Acute Myeloid Leukemia: Hit Validation with Orthogonal Assay. The settings on record: CBFbeta-RUNX1 binding orthogonal assay, biochemical; series mostly up to 41 µM. The method in brief:
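This is an orthogonal TR-FRET assay. His6-CBF-beta and biotin-RUNX1 (30 nM each) were preincubated with compound for 30 min, then Tb-anti-His antibody (0.44 ng) and streptavidin-XL665 (5 nM) were added. The signal was read after 90 min.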
On the technique in general: In qHTS, concentration-response curves come from the screen itself.
In the case of `Cc1cc(NC(=O)CSc2nc3ccccc3[nH]2)n(-c2ccccc2)n1`, the Potency result was “inactive”.
The entry for `COc1c(/C=N/NC(=O)c2ccncc2)c(CCN(C)C(C)=O)cc2c1OCO2` is “inactive”; for `Cn1c(SCC(=O)NC(=O)Nc2ccccc2)nnc1-c1ccncc1` it is “inactive”; for `O=C(O)C1CCc2sc3[nH]c(=S)n(-c4ccccc4)c(=O)c3c21` (centres undefined) it is “inactive”.
The entry for `COc1cc(/C=N/n2nnnc2N)cc(OC)c1OC` is “inactive”; for `CN(C(=O)C(Cl)Cl)C1CC2C=CC1C2` (centres undefined) it is “inactive”.
The entry for `CCN(CC)S(=O)(=O)c1ccc(/C=C/C(=O)Nc2ccc(N3CCOCC3)cc2)cc1` is “inactive”; for `COC(=O)c1scc(C)c1NC(=O)/C=C/C(=O)O` it is “inactive”; for `C/C(=N\O)C1CC(CC(=O)O)C1(C)C` (centres undefined) it is “inactive”.
`CC(C)N(Cc1ccccc1)C(=O)c1ccc2nsnc2c1`: the Potency result is “inactive”.
The entry for `O=C(Oc1c(-c2ccccc2)c(=O)n2c3c(cccc13)CC2)c1ccccc1` is “inactive”; for `CN(C)c1cc(-c2ccc([N+](=O)[O-])cc2)oc(=O)c1Cl` it is “inactive”; for `COCCn1c(-c2ccc(Br)cc2)nc2oc3cc(OC)ccc3c(=O)c2c1=O` it is “inactive”.
Turning to `O=C(O)C1Nc2c(O)cc(Cl)c([N+](=O)[O-])c2C2C=CCC12` (centres undefined), the Potency result was “inactive”.
The entry for `O=[N+]([O-])c1cccnc1Oc1ccc(F)cc1` is “inactive”.
The entry for `Brc1ccc(C2=Nn3c(Cn4nnc5ccccc54)nnc3SC2)cc1` is “inactive”; for `Cn1nc2c3ccccc3n(Cc3ccc(F)cc3)c2nc1=S` it is “inactive”; for `CN1C2CCC1CC(NC(=O)c1ccc(Cl)cc1)C2` (centres undefined) it is “inactive”.
The entry for `O=C(Nc1ccc2ccccc2c1)c1ccc(Cl)cc1Cl` is “inactive”.
As to `O=[N+]([O-])c1cc(Cl)cc(/C=N/NC(=S)Nc2ccc(S(=O)(=O)N3CCOCC3)cc2)c1O`, the Potency entry was “inactive”.
The value for `CSc1cccc(NC(=O)Nc2ccccc2C(N)=O)c1` was “inactive”.
Turning to `CN1CCN(C(=O)C23CC4CC(C)(CC(C)(C4)C2)C3)CC1`, the Potency entry was “inactive”.
The value for `CCOC(=O)c1cn2nc(Oc3ccc(C(=O)OC)cc3)ccc2n1` was “inactive”; that for `O=C(O)/C=C/c1cn(-c2ccccc2)nc1-c1ccc(-c2ccc([N+](=O)[O-])cc2)o1` was “inactive”.
On to `CSCC[C@H](NC(=O)OC(C)(C)C)C(=O)N/N=C/c1cccc2nccnc12`, for which the Potency entry was “inactive”.
Turning to `Cc1nc2c(c(=O)c3ccccc3n2C)c(=O)n1-c1ccccc1`, the Potency result was “inactive”.
The value for `CCn1cc(C(c2ccccc2)C(C(C)=O)[N+](=O)[O-])c2ccccc21` (centres undefined) was “inactive”; that for `C=CCNC(=S)NCC` was “inactive”.
For the molecule `Cc1nc(SCc2cccc(F)c2)c2oc3ccccc3c2n1`, the Potency result was “inactive”.
With `COc1ccccc1C1CCN(C(=O)c2cccs2)CC1`, the Potency result is “inactive”.
`CN(C)S(=O)(=O)c1ccc(Cl)c(NC(=O)CN2CCN(Cc3ccc4c(c3)OCO4)CC2)c1`: the Potency entry was “inactive”.
The value for `Cc1ccc2c(c1C)NC(C(=O)O)C1CC=CC21` (centres undefined) was 7.08 µM (active); that for `Cc1c(-c2ccccc2)[n+](=O)c(-c2ccc(Br)cc2)c(C)n1[O-]` was “inactive”; that for `Cc1ccc(N/N=C(\C#N)C(=N)N2CCCCC2)cc1` was “inactive”.
The entry for `CC(=O)Oc1ccc(C(=O)Nc2cccc(-c3nnc(-c4ccco4)o3)c2)cc1` is “inactive”.
The value for `COc1cccc(/C=N/n2nnnc2N)c1` was “inactive”; that for `O=C1NCCc2c1[nH]c1ccccc21` was “inactive”; that for `O=[N+]([O-])c1ccc(-c2cn3c(n2)CCC3)cc1` was “inactive”.
Take `CCCSc1cc(Cl)nc(N)n1`: the Potency entry was “inactive”.

The values are drawn from PubChem BioAssay AID504375 (National Center for Advancing Translational Sciences (NCATS), 2011).
